Bioassay records from PubChem BioAssay.
Shown are actives, neighbours in structure and some others; about 19% of the full set was active somewhere.
HT1080NT lethal: kills 2HG-producing HT-1080-NT fibrosarcoma cells | HT-1080-NT fibrosarcoma viability, CellTiter-Glo ATP luminescence, 48 h | Potency, µM (top dose mostly 46.1 µM), for the others: top-dose activity, negative = less viability, most hits filed as cytotoxic | hit rate 1.6% among 360,000;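 further: NT is the 2HG producing partner of a matched IDH1 knockdown line; potency means the concentration at half of the fitted maximal effect; 0% = DMSO-treated cells and -100% = media-only wells without cells; nearly all actives have a fitted effect of over 55% in size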
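Toxicity toward the 2HG-producing NT line was scored as %Activity, normalised to DMSO and no-cell wells, from CellTiter-Glo luminescence after 48 hours' treatment.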
TDP1 cell noCPT: qHTS for Inhibitors of human tyrosyl-DNA phosphodiesterase 1 (TDP1): qHTS in cells in absence of CPT. hit rate 15% among 420,000. Potency, µM (doses to about 46.2 µM), for the others: at the top dose activity change, negative = growth inhibition, most hits filed as inhibitors. DT40 Tdp1-/- hTDP1 cells, no CPT, ATP luminescence, 48 h; further: potency means the concentration at half of the fitted maximal effect; nearly all actives have a fitted effect of over 55% in size
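DT40 Tdp1-/-;hTDP1 cells, no CPT (DMSO vehicle only), 400 cells/well; compounds pin-transferred; ≥48 hr, 37 °C; CellTiter-Glo 30 min RT dark, luminescence read.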
HT1080 IDH1KD tx: HT-1080 IDH1 knockdown cell toxicity (counter line). HT-1080 IDH1 knockdown viability, ATP luminescence, 48 h. AID 686971. Potency, µM (titrated, usually from 46.1 µM), without a hit: top-dose activity, negative = toxicity, most hits filed as cytotoxic. hit rate 2% among 360,000;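 further: potency means the concentration at half of the fitted maximal effect; 0% = DMSO wells and -100% = cell-free medium wells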
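Viability of IDH1-knockdown HT-1080 fibrosarcoma cells was assessed by CellTiter-Glo after 48 h at 37 °C with titrated compound; concentration-effect curves were classified by fit quality and response size.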
IL1B secr inh: blocks inflammasome-driven IL-1 beta release. hit rate 4.7% among 360,000. THP-1 LPS/ATP IL-1B secretion, AlphaLISA, 16 h; hits give low values. AID 743279. activity change, % at 57.5 µM; in the data active means activity change below about -50%; inconclusive means mostly about -30% to -49%
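THP-1 cells pretreated 1 hr with compounds (up to 57.5 uM final), then stimulated with LPS (250 ng/mL final) plus ATP (1.25 mM final); secreted IL-1B measured by AlphaLISA after 16 hr, decreased signal indicating inhibition.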
DT40 TDP1 CPT: DT40-hTDP1 cell growth loss with CPT; hit rate 12% among 420,000; AID 686979; chicken DT40 Tdp1-/-;hTDP1 cells + 20 nM CPT, ATP luminescence, 48 h; Potency, µM (series often up to 46.2 µM), inactives show at the highest dose activity change, negative = growth inhibition, usual class: inhibitors; further: potency means the concentration at half of the fitted maximal effect; nearly all actives have a fitted effect of over 55% in size
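Chicken DT40 Tdp1-/- cells stably complemented with human TDP1 were seeded at 400 cells/well in medium containing 20 nM camptothecin, exposed to pin-transferred compounds, and grown at 37 °C for at least 48 hr. Viability was read as ATP luminescence.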
The depositor's hits bear a star; i = inactive; u = inconclusive; x = no result shown. Unless noted, the call rests on the fitted dose curve; in most records, active means well fitted curve in the direction sought with a large enough effect; inconclusive means small, poorly fitted or top-dose-only effect, or another doubt; inactive means no such curve, though single readings can be large; an effect the other way counts as inactive or inconclusive. Unless noted, on the % scale 0 is the no-effect control and ±100 the full control effect.

SMILES	HT1080NT lethal	TDP1 cell noCPT	HT1080 IDH1KD tx	IL1B secr inh	DT40 TDP1 CPT
COc1ccccc1C(=O)N1CCCC1(C#N)c1ccccc1 (stereo not drawn)	-6%	-10%	2%	12	-1%
CCNc1nc(N)c(C(=O)c2ccc(Cl)s2)s1	-11%	1%	-13%	-96*	-1%
CCc1nn(CC(=O)NCc2ccccc2)c(=O)c2cccn12	x	1%	x	x	0%
CCOc1ccc(CN2CCC(n3nccc3NC(=O)c3ccccc3OC)CC2)cc1	-5%	u	1%	-21	16µM*
CC(/C=C1\SC(=S)N(NC(=O)c2cccc(O)c2)C1=O)=C\c1ccccc1	-9%	-19%	-2%	-101*	7%
Cc1cc[n+](CC#N)cc1	x	2%	x	x	-10%
O=[N+]([O-])c1ccccc1/C=C/C=N/n1c(-c2ccccc2F)n[nH]c1=S	9%	-17%	11%	7	16%
COc1cc2c(cc1OC)C(NNC(=O)c1ccc(Br)o1)=NC(C)(C)C2	3%	u	-6%	0	21µM*
COc1ccc2[nH]c(=O)c(CN(CCO)S(=O)(=O)c3ccc(C)cc3)cc2c1	-3%	u	1%	0	-16%
O=C(Nc1cc(C(F)(F)F)cc(C(F)(F)F)c1)O[C@@H]1c2ccccc2[C@@H]2Cc3csc[n+]3[C@H]12	-6%	-12%	-7%	-29	5%
Fc1ccc(-c2csc3ncnc(N4CCN(Cc5ccccc5)CC4)c23)cc1	7%	15µM*	6%	9	21µM*
Cc1[nH]n(-c2ccccc2)c(=O)c1C=Nc1cnc2ccccc2c1	1%	-26%	5%	7	u
COc1ccc(/C=C2\COc3ccccc3C2=O)c(OC)c1	u	u	u	2	21µM*
COc1cc(C(=O)Nc2cccc3cccnc23)cc(OC)c1OC	-5%	26µM*	-12%	-20	u
COC(=O)[C@]12CCCCC=C1N(Cc1ccco1)C(=O)[C@H](CC(=O)N1CCOCC1)C2	20%	-11%	7%	-1	-1%
O=[N+]([O-])c1ccc(Sc2cccc3cccnc23)c([N+](=O)[O-])c1	u	4.6µM*	-27%	0	4.6µM*
CCOC(=O)C1(C)CCCN1C(=O)c1ccccc1F (stereo not drawn)	u	-13%	11%	32	-12%
COc1ccc(NC(=O)Nc2ccc(C)cc2OC(F)F)cc1OC	5%	21µM*	-1%	-11	u
COc1cccc(CNc2nc3ccccc3n2CCN2CCCCC2)c1	u	u	u	-10	13µM*
C=CCN=C1N[C@@H](c2ccccc2)C(C(=O)OC)=C(C)N1CCOC	14%	-23%	1%	-8	-27%
CCCOc1ccc(CN2C(=O)C(=O)c3cccc(C)c32)cc1	x	1.8µM*	x	x	1.3µM*
CCN1CCN(CC(=O)N2CCCC(C(=O)c3ccc(Oc4ccccc4)cc3)C2)CC1 (stereo not drawn)	-22%	u	-23%	-14	u
CCOC(=O)[C@@H]1[C@H]2COc3cc(OC)ccc3[C@@H]2N2C(=O)N(c3cccc(Cl)c3)C(=O)[C@@]12C	0%	u	1%	-5	-21%
C=CC[C@@H](Cc1ccc(F)cc1)C(=O)OC[C@H]1CCCN1C(=O)[C@@H](CC=C)CC(=O)N[C@H](CO)Cc1ccccc1	-4%	u	-7%	-16	u
O=S1(=O)CCOC[C@H](c2ccccc2)N1Cc1ccccc1F	-17%	u	-5%	21	u
SMILES	HT1080NT lethal	TDP1 cell noCPT	HT1080 IDH1KD tx	IL1B secr inh	DT40 TDP1 CPT
O=C(NCCN1C(=O)S/C(=C\c2ccccc2F)C1=O)C1=COCCO1	u	2.9µM*	12µM*	2	u
N=c1sccn1CC(=O)N1N=C(c2ccc(Cl)cc2)CC1c1ccco1 (stereo not drawn)	33µM*	23µM*	u	-27	u
COc1ccc(CCN(C)C(=S)Nc2cccc(C)c2)cc1OC	-3%	-26%	1%	-6	-7%
O=C(NC(=S)NC1CCCc2ccccc21)c1ccco1 (stereo not drawn)	-17%	u	-8%	-9	16µM*
O=C(Cn1c(-c2ccccc2)c[n+]2ccsc12)c1ccc(Br)cc1	-14%	3.3µM*	u	-86*	7.3µM*
Cc1ccc(O)c(NC(=O)c2cc3nc4c(c(C(F)(F)F)n3n2)CCc2ccccc2-4)c1	27%	23µM*	16%	-51*	u
CCN(CC)c1ccc(/C=N/n2c(-c3ccccc3Br)n[nH]c2=S)cc1	u	18µM*	-30%	-67*	u
COc1cccc(/C=N/Nc2nnc(C)n2N)c1O	u	21µM*	21µM*	7	u
Cc1cccc(Oc2ccc(NC(=O)CCC(=O)OCC(=O)c3ccc(Br)cc3)cc2)c1C	x	12µM*	x	x	13µM*
OCCc1ccc(NCCc2cccs2)cc1	u	-11%	6%	33	-4%
CN(Cc1ccc([N+](=O)[O-])cc1)c1ccccc1	-13%	-5%	-3%	-2	-19%
CC1CCN(C(=O)CSc2nc3c(c(=O)n2C)SC(C)C3)CC1 (stereo not drawn)	-6%	21µM*	-1%	i	u
COc1ccccc1CNC(=O)CSc1nnc2c(n1)[nH]c1ccc(F)cc12	-7%	-28%	-1%	-1	u
Cc1cc(Cl)ccc1OCCCC(=O)Nc1cccnc1	-8%	23µM*	-18%	3	15µM*
CC(Oc1ccc(F)cc1)C(=O)Nc1cc(S(=O)(=O)N2CCOCC2)ccc1N1CCCC1 (stereo not drawn)	6%	6%	13%	0	-28%
CCOC(=O)c1c(NC(C)=O)sc2c(OCCN(CC)CC)c(Br)ccc12	-6%	u	-28%	-3	u
COC(=O)c1ccc(Cl)c(NC(=O)C2CCN(S(=O)(=O)Cc3ccccc3)CC2)c1	x	-14%	x	x	-24%
